Reference: PubChem BioAssay (NCI)
About 83,000 compounds went through this panel and 20% of them were active in at least one assay; those are over-represented in the sample as a whole.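 Note: values are percent growth. 100 is the growth of untreated cells, values between 100 and 0 indicate rising inhibition; between -100 and 0 indicates cell death.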 Values without a mark were called inactive. Activity calls are given as the source filed them. The calls were made as follows: active = growth percent below 10; inactive = the rest.

What was measured:
Assay in all cases: NCI-60 one-dose screen, 48 h (100 = growth as untreated, 0 = no growth, -100 = all killed)
Details in all cases: 10 µM unless noted
[1] = system: HCT-15 colon
[2] = system: SNB-75 CNS
[3] = system: SNB-19 CNS
[4] = system: U251 CNS
[5] = system: PC-3 prostate
[6] = system: SK-MEL-5 melanoma
[7] = system: UACC-62 melanoma
[8] = system: LOX IMVI melanoma
[9] = system: SK-MEL-28 melanoma
[10] = system: SK-MEL-2 melanoma
[11] = system: EKVX NSCLC
[12] = system: SN12C renal
[13] = system: UO-31 renal
[14] = system: TK-10 renal
[15] = system: ACHN renal
[16] = system: CAKI-1 renal
[17] = system: A498 renal
[18] = system: CCRF-CEM leukemia
[19] = system: MOLT-4 leukemia

Row | Structure (SMILES) | growth [1] | growth [2] | growth [3] | growth [4] | growth [5] | growth [6] | growth [7] | growth [8] | growth [9] | growth [10] | growth [11] | growth [12] | growth [13] | growth [14] | growth [15] | growth [16] | growth [17] | growth [18] | growth [19]
1 | Cc1ccc(C2CC(c3cccc(Nc4ccncc4)c3)=Nc3c(N)nc(N)nc3N2)cc1 (stereo unspecified) | 40.4% | 70% | 70.5% | 42.4% | 43.8% | 65.3% | 78.4% | 25.7% | 93.2% | 71.1% | 60.2% | 61.2% | 75.3% | 99.8% | 56.1% | 72.3% | 86% | 33.9% | 33.4%
2 | c1ccc(Cn2cc3c(c2-c2ccccc2)CCc2cnoc2-3)cc1 | 48.6% | 4.38% (active) | 70.6% | 55.5% | 82.5% | 78.8% | 43.1% | 66.1% | 59.5% | 93.4% | 80.1% | 101% | 80.1% | 101% | 101% | 84.1% | 54% | 48.3% | 58.5%
3 | CCN(CC)CCOc1ccc(Nc2ncc3cc(-c4c(Cl)cccc4Cl)c(=O)n(CCOC)c3n2)cc1 | 12.9% | -39.9% (active) | 18.4% | 0.141% (active) | 60% | 13.6% | 32.1% | -77.6% (active) | 36.9% | 34.8% | 27.3% | 10.5% | -88.9% (active) | -55.5% (active) | 5.69% (active) | 2.96% (active) | -75.9% (active) | 4.55% (active) | 1.6% (active)
4 | CCOC(=O)/C(=C(/C)NCC(C)C)c1cc(O)c(O)c2c(C)cc(=O)[nH]c12 | 29.8% | 78.2% | 50.9% | 46.8% | 34.3% | 43.2% | 66.8% | 38.1% | 71% | 69.1% | 89.3% | 42.9% | – | 77.7% | 47.8% | 51.4% | 79.2% | 11.2% | 10.5%
5 | COc1ccc(N=C2NN=C(c3c[nH]c4ccccc34)CS2)cc1OC | 43.3% | 42.2% | 51.8% | 44.8% | -41.3% (active) | 51.9% | 35.6% | 45.1% | 63.7% | 19.1% | 63.3% | 70.7% | 35.9% | 96% | 62.8% | 63.8% | 62.5% | 39.5% | 39.9%
6 | Nc1ncccc1O | 18.7% | 121% | 101% | 81.4% | 133% | 101% | 89.3% | 75.2% | 106% | 17.3% | 120% | 96.7% | 92.5% | 108% | 5.59% (active) | 56.6% | 99.7% | 84.6% | 65%
7 | CC(C)C1C2=C(NCCN1C(=O)c1ccncc1)C(C)(C)N(Cc1ccccc1)C2=O (stereo unspecified) | 103% | 81.7% | 101% | 100% | 96.1% | 105% | 95.6% | 95.5% | 114% | 97.4% | 99.1% | 93.3% | 83.2% | 89.9% | 105% | 94.4% | 113% | 108% | 84%
8 | O=C1CCC(C(=O)N/N=C/c2cc(F)ccc2F)N1 (stereo unspecified) | 98.6% | 80.7% | 98.9% | 98% | 95.8% | 100% | 98.1% | 95.1% | 108% | 97.8% | 100% | 96.6% | 92.4% | 104% | 100% | 98% | 106% | 103% | 101%
9 | ClC(Cl)c1nc(-c2ccccc2)n2nc(-c3ccccc3)cc2n1 | -16% (active) | -37.5% (active) | 6.64% (active) | -14.9% (active) | 17.2% | 84.4% | 68.4% | 72.1% | 25.5% | 72.1% | -22.1% (active) | 58.7% | 3.46% (active) | 0.776% (active) | -57% (active) | -34.7% (active) | -26.5% (active) | 63.3% | 30.8%
10 | CN(C)CCCn1c2c(c3cnccc3c1=O)C(=O)c1ccccc1-2 | -3.54% (active) | 10.6% | 1.02% (active) | 0.151% (active) | -5.36% (active) | -75.8% (active) | -64.6% (active) | -44.9% (active) | -28.1% (active) | -13.5% (active) | 40.9% | 1.1% (active) | -39% (active) | 3.67% (active) | -25.9% (active) | 1% (active) | 25.8% | 9.81% (active) | -2.22% (active)
11 | O=S(=O)(N=C1C(Cl)=C(Cl)C(=NS(=O)(=O)c2ccccc2)C(Cl)=C1Cl)c1ccccc1 | 7.28% (active) | 132% | 95.9% | 59.8% | 121% | 87% | 67.1% | 54.6% | 89.5% | 14% | – | 87.6% | 89.5% | 95.3% | -22.5% (active) | 5% (active) | 96.8% | 73.6% | 55%
12 | CC12OC(CC(O)C1O)n1c3ccccc3c3c4c(c5c6ccccc6n2c5c31)C(=O)N(CCN1CCCC1)C4=O (stereo unspecified) | 10.5% | 10.2% | 13.4% | 11.8% | 20.8% | 28.9% | – | -2.77% (active) | 63% | 31.9% | 38.4% | 14.9% | 19.5% | 21.2% | -38.1% (active) | 15.4% | 17.8% | 20.3% | -3.23% (active)
13 | CS(=O)(=O)c1ccc(-c2nc3ccccc3n2CC(=O)N/N=C/c2ccccc2)cc1 | 100% | 96.5% | 107% | 109% | 96.9% | 100% | 94.4% | 107% | 103% | 99.7% | 92.9% | 108% | 76.3% | 103% | 101% | 89.4% | 111% | 104% | 117%
14 | CCOC(=O)c1c(NC(=O)c2ccccc2)sc2c3c(ccc12)OCN(C)C3 | -48.4% (active) | 79.3% | 8.15% (active) | -13% (active) | 21.7% | -40.3% (active) | -71.2% (active) | -90.8% (active) | -92.2% (active) | -34.4% (active) | 26.3% | 20.4% | -75.6% (active) | 68.5% | -68.7% (active) | -42% (active) | 46.5% | -0.327% (active) | -33% (active)
15 | C=C1C(=O)O[C@H]2[C@H]1CC/C(COC(=O)C(=O)c1c[nH]c3ccc(Cl)cc13)=C\CC[C@@]1(C)O[C@@H]21 | -58.4% (active) | -97% (active) | -71.6% (active) | -93.1% (active) | -74.4% (active) | -97.6% (active) | -81.8% (active) | -92.7% (active) | -72.4% (active) | -58.9% (active) | -73.6% (active) | -86.8% (active) | -94.4% (active) | -96.4% (active) | -84.3% (active) | -87.5% (active) | -87.4% (active) | -41.3% (active) | -12.4% (active)
16 | CCOC(=O)CNC1=C(Cl)C(=O)N(Cc2ccc(Cl)cc2)C1=O | 110% | 97.9% | 98.6% | 100% | 97.7% | 102% | 104% | 95.9% | 106% | 101% | 100% | 99.1% | 66.6% | 102% | 101% | 95.4% | 90.3% | 102% | 98.2%
